# EBV gp42 inh = inhibitors of Epstein-Barr virus glycoprotein 42; Fluorescence polarization binding assay, mP read-out; inhibition, % (tested at 21.74 µM); 220,000 compounds, 0.42% hits; AID 1085; in the data active = inhibition above about 50%
# eLon inh = E. coli protease La inhibition; P0A9M0; purified E. coli Lon protease, fluorescence polarization; inhibition, % at 7.94 µM; 360,000 compounds, 0.42% hits; AID 602123; in the data active = inhibition above about 13%, passing the limit was not always enough;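 note: 0% = enzyme with probe and DMSO and 100% = no enzyme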
# C-LANA FP = blocks KSHV LANA C-terminal domain binding to DNA. AID 504423. inhibition, % at 9 µM. 340,000 compounds, 0.078% hits. MBP-C-LANA/FAM-LBS DNA binding, fluorescence polarization;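 active = highest replicate inhibition at or above 60% at 9 µM, even if other replicates fall short; inactive = all replicates below 60% inhibition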;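 note: 0% = neutral control wells and 100% = 4 µM acridine orange control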
# LANA-H2B inh = blocks KSHV LANA binding to histone H2A/H2B; inhibition, % (concentration not given with the values); 320,000 compounds, 0.6% hits; Q9QR71; AID 2629; cell-free LANA-H2A/H2B peptide, fluorescence polarization; in the data active = inhibition mostly above about 10%, no sharp cut-off; inactive = mostly below about 6.7%
# Keap1 Nrf2 FP = inhibitors of human Keap1-Nrf2 protein-protein interaction; Q14145; Keap1 Kelch-Nrf2 peptide fluorescence polarization, 1536-well; 340,000 compounds, 0.15% hits; inhibition, % at 9.4 µM; in the data active = inhibition above about 12%;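 note: human Keap1 Kelch domain with fluorescein labeled Nrf2 9mer peptide probe; 0% = neutral control wells and 100% = peptide positive control; higher means more block of Keap1 binding to Nrf2 peptide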
# Target sequence (Q14145 whole entry, looked up, the tested form may be a part): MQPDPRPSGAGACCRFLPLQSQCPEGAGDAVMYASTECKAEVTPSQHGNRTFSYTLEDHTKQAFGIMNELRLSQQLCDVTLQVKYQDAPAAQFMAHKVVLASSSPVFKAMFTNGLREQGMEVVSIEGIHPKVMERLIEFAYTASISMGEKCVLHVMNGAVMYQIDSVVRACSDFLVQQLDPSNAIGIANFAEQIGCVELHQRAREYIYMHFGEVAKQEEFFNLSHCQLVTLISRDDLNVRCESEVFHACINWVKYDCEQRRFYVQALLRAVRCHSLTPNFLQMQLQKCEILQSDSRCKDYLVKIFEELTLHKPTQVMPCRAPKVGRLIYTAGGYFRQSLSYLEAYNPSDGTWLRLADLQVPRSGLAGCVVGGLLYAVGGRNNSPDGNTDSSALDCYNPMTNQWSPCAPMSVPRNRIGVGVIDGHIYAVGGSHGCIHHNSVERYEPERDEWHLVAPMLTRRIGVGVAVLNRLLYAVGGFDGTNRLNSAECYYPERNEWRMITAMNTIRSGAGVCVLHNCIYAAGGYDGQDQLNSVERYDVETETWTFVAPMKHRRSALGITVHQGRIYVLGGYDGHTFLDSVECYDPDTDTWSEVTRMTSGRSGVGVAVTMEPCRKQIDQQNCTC
# GLD-1 RNA inh = GLD-1-TGE RNA interaction inhibition (C. elegans); Q17339; purified GLD-1 + fluorescein TGE RNA, fluorescence polarization; inhibition, % at 5.96 µM; 320,000 compounds, 0.44% hits;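 active = percent inhibition above a per-plate cutoff, the plate mean of test compounds plus 3 SD, cut at about 30% in these data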;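 note: 0% = DMSO wells with GLD-1 and probe and 100% = wells lacking GLD-1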
# E coli Lon conf = confirmation of E. coli Lon protease inhibitors; shares compounds with eLon inh; purified E. coli Lon, fluorescence polarization; inhibition, % at 7.94 µM; 1,400 compounds, 31% hits; AID 602230; in the data active = inhibition above about 16%;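 note: 0% = enzyme with probe and DMSO and 100% = no enzyme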
# Numbers without * were called inactive; u = inconclusive; x = no result given; + = active, no number. In the library only some 1.5% were active in any assay of this set; here they are far more common.
SMILES,EBV gp42 inh,eLon inh,C-LANA FP,LANA-H2B inh,Keap1 Nrf2 FP,GLD-1 RNA inh,E coli Lon conf
CCN(CC)CCNC(=O)c1cc2cc(Br)ccc2s1,-6,6,-4,1,-3,-4,x
COc1ccccc1C(=O)Oc1ccc2c(c1)O/C(=C\c1ccncc1)C2=O,33,28*,6,8,2,101*,49*
O=C(Nc1ccccc1C(=O)N1CCN(Cc2ccccc2)CC1)c1ccc(F)cc1,x,22*,1,0,1,1,-1
N#Cc1ccc(CC(=O)c2ccccc2)[nH]c1=O,x,25*,7,x,-1,x,-98
COC(CNC(=O)c1cccnc1)OC,2,0,2,4,-3,-2,x
CCCCc1nc2cc(C(=O)N3CCN(c4cnccn4)CC3)ccc2o1,x,85*,-1,2,0,-2,-1
CCOC(=O)C1CCN(C(=O)C2CCN(c3ncnc4c3nc3n4CCCCC3)CC2)CC1,x,4,0,0,2,9,x
Cn1c(SCC(=O)NCC2CCCO2)nc2c(c1=O)SCC2 (stereo unspecified),x,52*,0,-2,1,-1,1
CCOC(=O)N1CCN(Cc2nc3ccc([N+](=O)[O-])cc3c(=O)n2-c2ccccc2F)CC1,x,18*,0,-2,-3,2,0
Cc1ccc(NC(=O)CSc2nnc(-c3ccncc3)n2C)cc1C,-8,33*,1,2,3,3,-6
Cn1cnnc1SCC(=O)Nc1ccc2ccccc2c1,x,14*,-1,2,-1,7,1
COc1ccccc1N(CC(=O)NCc1ccccn1)S(C)(=O)=O,8,-8,-1,-4,0,0,x
C[C@H]1CN(C2CCCCC2)C(=O)[C@@H]1CC(=O)Nc1ccccc1,x,6,x,x,x,x,x
COC(=O)[C@H](C)NC(=O)NCCC1=CCCCC1,-15,24*,-3,-1,1,-3,9
CC1CCCCN1C(=O)Cn1nnc(-c2cccnc2)n1 (stereo unspecified),46,26*,6,4,1,74*,0
COc1ccccc1/C=c1\sc2nc(-c3ccco3)nn2c1=O,-11,-9,8,4,5,0,x
CCCOc1ccc(/C=C/C(=O)Nc2ccc([N+](=O)[O-])cc2)cc1,1,19*,2,2,-2,-6,-102
O=C(NCC(=O)N1CCOCC1)c1ccc(Cl)cc1,x,-5,1,-1,4,2,x
CCOc1ccccc1NC(=O)CCNC(=O)N1CC(=O)Nc2ccccc21,x,-13,x,x,x,x,x
CC(=O)c1c(C)[nH]c(C(=O)OCC(=O)N(Cc2ccccc2)C(C)(C)C)c1C,x,71*,-2,x,-3,x,-63
Oc1ccc2ccccc2c1N=Nc1ccccn1,0,-6,0,-7,3,-5,x
CCOP(=O)(OCC)C(C)(C)NC(=O)c1cc([N+](=O)[O-])cc([N+](=O)[O-])c1,-2,9,0,-1,-2,15,x
OCc1cccc(-c2cnc3c(Nc4cccc(OC(F)(F)C(F)F)c4)nccn23)c1,x,6,x,x,x,x,x
COc1cc(C(=O)OCC(=O)N2c3ccccc3NC(=O)C2(C)C)ccc1OCC(C)C,x,21*,-2,-1,2,8,-5
COc1ccccc1N(CC(=O)NC1CCCC1)C(=O)CCC(=O)Nc1cc(C)on1,4,5,-2,-2,-3,9,x
SMILES,EBV gp42 inh,eLon inh,C-LANA FP,LANA-H2B inh,Keap1 Nrf2 FP,GLD-1 RNA inh,E coli Lon conf
COc1ccc(NC(=O)CNC(c2ccccc2)c2ccccc2)cc1Cl,x,18*,2,0,u,-3,-8
CCOC(=O)[C@]12CCC=C1N(CCC1=CCCCC1)C(=O)[C@H](CC(=O)N1CCOCC1)C2,x,2,x,x,x,x,x
O=C(OCC(=O)N1CCCC1)c1cc(Br)ccc1Cl,-23,1,-1,4,1,4,x
C=CCn1c(=O)/c(=C/c2ccc(O)cc2)s/c1=C(/C#N)c1nnc2n1CCCCC2,-135,-284,-20,-33,-4,-122,x
COc1ccc(NC(=O)c2ccco2)cc1NC(=O)c1ccc(C)cc1,-18,0,1,3,-4,0,x
COc1cc(Cl)ccc1OC1(C)CCN(Cc2c(F)cccc2F)C1 (stereo unspecified),x,2,x,x,x,x,x
Nc1c(C(=O)N/N=C/c2cccnc2)oc2nc(-c3ccco3)cc(-c3ccco3)c12,19,56*,x,3,x,29,-152
CCc1ccc(C(O)(c2ccccc2OC)C(CN2CCOCC2)c2ccccc2)cc1 (stereo unspecified),-19,-6,1,-2,5,0,x
Cc1ccc(C(=O)Nn2c(O)c(C=C3N=c4ccccc4=N3)sc2=S)cc1,61*,26*,1,2,1,-2,33*
COc1cccc(C(=O)Oc2ccc3ccc(=O)oc3c2)c1,x,23*,1,4,-3,4,47*
COC(=O)c1ccccc1NC(=S)NC(=O)c1ccc(C)cc1,2,-6,1,-1,3,3,x
COc1cc(-c2nc3ccccn3c2/N=C/c2ccc(F)cc2)ccc1O,8,-7,-1,-1,-2,-2,x
CC(C)C[C@@H](CN1CCC[C@H]1CN1C(=O)C(=O)NC[C@@H]1Cc1ccccc1)N1C[C@H](Cc2ccc(O)cc2)N(CC2CCCCCC2)C(=O)C1=O,x,11*,x,x,x,x,13
O=c1nc2c(O)cccn2c2c1c(=O)[nH]c1ccccc12,104*,156*,18,x,4,x,142*
Cc1nnc(N2C(=O)C(O)=C(C(=O)c3ccco3)C2c2cccc3ccccc23)s1 (stereo unspecified),41,-19,0,-1,-7,21,x
Cc1cc(/C=C(/C#N)c2nc3ccccc3[nH]2)c(C)n1-c1cccc([N+](=O)[O-])c1,-4,-2,-1,-1,1,4,x
Cc1ccc(-c2ccccc2NC(=O)CCl)o1,-19,-2,1,0,0,2,x
COc1ccc(S(=O)(=O)N2C3CCC2CC(NC(=O)NC2CCCCC2)C3)cc1 (stereo unspecified),-1,82*,0,6,1,3,0
Cc1ccc(N(CC(=O)O)C2SC(=O)NC2=O)cc1 (stereo unspecified),-14,-11,-1,-4,-2,2,x
CN1CCN(C(=O)/C(=C/c2ccc([N+](=O)[O-])cc2)NC(=O)c2ccccc2)CC1,x,1,-2,2,-6,10,x
O=C(c1cc(C2CC2)nn1-c1ccccc1)N1CCN(S(=O)(=O)c2ccccc2F)CC1,x,-2,x,x,x,x,x
CC(=O)n1nc(-c2ccc(C)cc2)nc1NCc1ccc(F)cc1,12,18*,-2,x,4,x,2

# Screening results: PubChem BioAssay, several laboratories
